# Out of some 350,000 compounds screened, about 1,300 (0.37%) were called active. The full list was thinned out, with actives kept by preference. A number with no mark means an inactive call. Cut-off read from the data, not from the text of the source: active = response mostly above about 7.3% (no sharp cut-off); inactive = mostly below about 5.4%.
# Assay: regulators of yeast V-ATPase proton pumping, primary screen, pHLuorin cytosolic pH fluorescence (AID 504577)
# Conditions: S. cerevisiae, at 10 µM, hits give high values
row,SMILES,response
1,C/C(N)=C(/C#N)C(=O)COC(=O)c1cc(-c2ccc(C)cc2)nc2ccccc12,2.77%
2,Brc1cnc(N2CCCC2)nc1N1CCCCC1,-0.57%
3,COc1ccc(S(=O)(=O)N(C)C)cc1NC(=O)COC(=O)c1n[nH]c2ccccc12,-1.42%
4,O=C(O)CCc1cccnc1,-0.98%
5,CCCCC(CC(C)O)c1n[nH]c(=S)n1-c1ccccc1 (stereo unspecified),3.53%
6,Cc1csc(NC(=O)CSc2nc(=O)cc(N)n2-c2ccc(F)cc2)n1,1.91%
7,Cc1ccc(C2=NN(C)c3nc4ccccc4n3C2)cc1,0.17%
8,CC(=O)N1CCN(CCN=CC2=C(O)CC(C)(C)CC2=O)CC1,0.38%
9,Cc1cc(CO)nn1-c1ccc([N+](=O)[O-])cc1,15.4% (active)
10,CCCc1nnc(NC(=O)c2cc(OC)cc(OC)c2)s1,12.9% (active)
11,Cc1c(C)c(C)c(S(=O)(=O)N2CCC3(CC2)OCCO3)c(C)c1C,-4.64%
12,CCOc1cc(C(=O)N(Cc2ccccc2)c2ccc(C)cc2)ccc1OCC(=O)N1CCOCC1,-0.49%
13,CC(NC(=O)C1CCCN(S(=O)(=O)c2ccc(-n3cnnn3)cc2)C1)c1ccc(F)cc1 (stereo unspecified),0.08%
14,Cc1ccccc1CS(=O)(=O)CC1(O)CCN(C(=O)c2cccc(C(F)(F)F)c2)CC1,-0.64%
15,Cc1cc(C(F)(F)F)nn1CC(=O)N1CCCC1,6.02%
16,O=C(COc1ccccc1)Nc1ccc(C(=O)N2CCCC2)cc1,-2.25%
17,CCOc1ccc(NC(=O)COc2ccc(S(=O)(=O)N3CCCC3)cc2)cc1,2.92%
18,CC(=O)NNC(=O)c1csc(Cc2c(Cl)sc3ccc(Cl)cc23)n1,-1.89%
19,C[n+]1ccc(C(=O)NCc2ccccc2)cc1,4.19%
20,C=CCOC(=O)N1CCC2CC1c1cc(-c3ccc(OC)cc3)ccc12 (stereo unspecified),-1.16%
21,COc1ccc(CN2CCCC(C(=O)c3ccc(Cl)cc3)C2)cc1Cn1cncn1 (stereo unspecified),-2.81%
22,S=c1nccc(-c2cc(Cl)sc2Cl)[nH]1,-0.72%
23,CC1=C/C(=N\OS(=O)(=O)c2ccccc2)C=CC1=O,32.8% (active)

row,SMILES,response
1,CC(C)(C)OC(=O)N1CCC(C(=O)NNC(=O)c2ccc(Cl)cc2Cl)CC1,1.22%
2,Cn1c(N)c(C(=O)COC(=O)C23CC4CC(CC(C4)C2)C3)c(=O)n(C)c1=O,-2.17%
3,Cc1[nH]c(N)nc(=S)c1CCCNc1ccccc1,2.54%
4,COc1ccc(N2C(=O)C(CC(=O)Nc3ccccc3)N(Cc3ccc(OC)c(OC)c3)C2=O)cc1 (stereo unspecified),0.01%
5,COC(=O)Nc1ccc(S(=O)(=O)Nc2cc(OC)nc(OC)n2)cc1,4.02%
6,CCOC(=O)N1CCN(C(=O)Cn2cnc3ccccc3c2=O)CC1,1.97%
7,Cc1cc(C(=O)NC2CCN(Cc3ccccc3)CC2)n[nH]1,4.4%
8,COc1ccc(S(=O)(=O)N2CCCCC2)cc1NC(=O)C1CC(=O)N(c2ccc3c(c2)OCCO3)C1 (stereo unspecified),-6.01%
9,O=C(c1ccc(=O)oc1)N1CCC(C(O)(c2ccccc2)c2ccccc2)CC1,2.64%
10,Cc1ccc2nc(SCC(=O)NC3CCCC3)[nH]c2c1,1.94%
11,Fc1cccc(CSc2nnc3ccc(-c4ccncc4)nn23)c1,30.5% (active)
12,O=C1c2ccccc2C(=O)N1CCCCCCN1C(=O)c2ccccc2C1=O,9.59% (active)
13,COc1cccc(N2CCN(C(=O)Nc3ccc4c(c3)NC(=O)CO4)CC2)c1,0.53%
14,COc1cc(NC(=O)CSc2nnc3ccc(-c4ccncc4)nn23)cc(OC)c1,-1.89%
15,Cc1nn(-c2ccccc2)c(Cl)c1/C=N/NC(=O)c1nn(C)cc1[N+](=O)[O-],-3.82%
16,O=C(NC1CCN(Cc2ccccc2)CC1)c1cc(Br)c(Br)[nH]1,10.4% (active)
17,CCN(CC)CC(=O)Nc1nn(-c2ccccc2)nc1C(N)=O,6.52%
18,COc1ccc(CCc2nc(-c3cccs3)no2)cc1,1.75%
19,COC(=O)c1cc(Oc2ccc(S(=O)(=O)N3CCOCC3)cc2[N+](=O)[O-])cc(C(=O)OC)c1,13.9% (active)
20,Cc1ccc(O)c(/C=N/NC(=O)COc2ccc3c(C)cc(=O)oc3c2)c1,-1.28%
21,Cc1ccc(S(=O)(=O)N(C)c2ccc(OCC(=O)NC3=NCCS3)cc2)cc1,-1.26%
22,CSc1ncc(C(=O)Nc2ccc(C)cc2C)c(C)n1,1.53%
23,Cc1cc(OC(C)C(=O)Nc2ccc(S(=O)(=O)Nc3onc(C)c3C)cc2)cc(C)c1Cl (stereo unspecified),-1.29%

row,SMILES,response
1,CNC(=O)c1csc(-c2ccccc2)n1,-0.68%
2,CCN(Cc1ccccc1)C(=O)Cc1ccc(OC)c(S(=O)(=O)N2CCOCC2)c1,-1.28%
3,COc1ccc(C(CNC(=O)c2ccc(OCc3cscn3)cc2)N2CCCC2)cc1 (stereo unspecified),2.42%
4,Cc1cccc(C(=O)Nc2ccc3c(c2)C(=O)N(CC(C)C)C3=O)c1,-0.72%
5,O=C(COC(=O)CCCNC(=O)c1ccc(Cl)cc1)Nc1cc(Cl)ccc1Cl,-2.06%
6,COc1ccccc1CNC(=O)COC(=O)c1sc(C)nc1C,9.53% (active)
7,COc1ccc(N2CCN(C(=O)CCNC(=O)c3ccc(Br)cc3)CC2)cc1,-3.69%
8,O=C(c1cccs1)N1C[C@H](n2cc(C3CC3)nn2)[C@@H](O)C[C@@H]1c1ccccc1,-2.35%
9,CCOC(=O)N1CCN(C(=O)c2n[nH]c(=O)c3ccccc23)CC1,-1.18%
10,COC(=O)c1c(NC(=O)COc2ccc(Cl)cc2Cl)sc2c1CC(C)(C)NC2(C)C,4.61%
11,N#CC(C(N)=O)=C1CCC2(CC1)OCCCCO2,18.9% (active)
12,Cc1nnsc1C(=O)N/N=C/c1cccc(C(F)(F)F)c1,3.26%
13,Cc1cc(=O)[nH]c(SCC(N)=O)c1C#N,23.4% (active)
14,COC(=O)C(C)n1cnc2c(nnn2-c2cccc(Cl)c2)c1=O (stereo unspecified),16.6% (active)
15,CCC(C)[C@H](NC(=O)N1CCn2c1nc1ccccc12)C(=O)NCc1ccc(OC)cc1 (stereo partly specified),4.62%
16,Cc1cc(C#N)c(SCC(N)=O)nc1-c1ccc(F)cc1,1.45%
17,N#C/C(C(=O)N1CCOCC1)=C1/SC(Cc2ccc(F)cc2)C(=O)N1c1ccccc1 (stereo unspecified),9.93% (active)
18,COCCN1C2=C(COC(C)(C)C2)C(=S)NC1c1ccccc1 (stereo unspecified),1.2%
19,O=C(CSc1nnc2ccc(-c3ccncc3)nn12)N1CCCCC1,2.79%
20,CCCCN=C1N/C(=C\c2ccco2)C(=O)N1c1ccccc1,2.17%
21,CCCc1nc(SCC(=O)N2CCCC2)c2c(=O)n(C)c(=O)n(C)c2n1,3.73%
22,COc1ccc(OC)c(CNC(=O)CCc2nc(-c3cccs3)no2)c1,-0.51%
23,CC1(C)C/C(=C(/C#N)C(N)=O)CCO1,-3.69%

row,SMILES,response
1,CC1CCCCN1S(=O)(=O)c1ccc(C(=O)Nc2nnc(-c3cccs3)o2)cc1 (stereo unspecified),11.2% (active)
2,COc1ccccc1CNC(=O)COc1ccc(C)nc1[N+](=O)[O-],-0.89%
3,COc1cc(=O)[nH]c(=O)n1C(=O)Cc1ccccc1,-1.96%
4,Cc1cccc(CSc2nc3c(c(=O)n2C)SCC3)c1,2.48%
5,O=C(OCCN1C(=O)c2ccccc2C1=O)Oc1ccccc1,-2.47%
6,C/C(=C/C(=O)N1CCN(C)CC1)C(=O)O,-2.99%
7,O=C(OCCOc1ccccc1Cl)c1cc(S(=O)(=O)N2CCCCC2)ccc1N1CCOCC1,-0.35%
8,COc1ccc(/C=N/NC(=O)Cn2cc(C(F)(F)F)ccc2=O)cc1,-4.67%
9,Nc1ccc(C(=O)NCc2ccccc2)cc1,14.4% (active)
10,Nc1c(-c2ccccc2)nnn1Cc1ccccc1,-5.08%
11,OCC(O)CN(c1ccccc1)c1ccccc1 (stereo unspecified),1.73%
12,Nc1nc(O)c(CC(=O)O)s1,4.17%
13,Cc1ccc2c(cnn2C(=O)CCC(=O)NC2CCCC2)c1,16.8% (active)
14,O=C1OCC2=C1C(c1ccccc1)CC(=O)N2c1cccc(F)c1 (stereo unspecified),18.5% (active)
15,Nc1c(-c2cccc(Cl)c2)cnn1-c1cccc([N+](=O)[O-])c1,0.43%
16,CCC(C)NC(=O)c1ccc(NC(=O)CC2SC(N3CCCCC3)=NC2=O)cc1 (stereo unspecified),1.4%
17,Cc1ccc(C(=O)Nc2nc3ccc(Cl)cc3s2)o1,20.1% (active)
18,COc1ccc(N2CCN(C(=O)CNC(=O)c3ccc(C(C)(C)C)cc3)CC2)cc1,13.9% (active)
19,COc1ccc(C(=O)N(Cc2ccccc2)c2ccc(C)cc2)cc1S(=O)(=O)N1CCOCC1,7.49% (active)
20,CCCCC1(C(=O)OCC)NC(c2ccc(O)cc2)C2C(=O)N(c3ccccc3)C(=O)C21 (stereo unspecified),-2.37%
21,CN(C)S(=O)(=O)c1cc(C(=O)Nc2ccn(C)n2)c(Cl)cc1Cl,-0.21%
22,Cc1cc(=O)oc2c(C)c(OCC(=O)NCCN3CCOCC3)ccc12,1.98%
